In PubChem BioAssay AID1117319 (Southern Research Institute, 2015):
Where “and” joins values, the source holds several entries; their conditions need not be identical. Identical values can stand only once. The campaign covered roughly 260,000 compounds. About 1,500 (0.58%) were called active. Not shown: some 5% with an inconclusive outcome.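 The calls were made as follows: active = inhibition above a set limit at one or more doses, reproduced on every date tested; inconclusive = results disagree between test dates, or hit never tested in dose response; inactive = the rest.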 These entries were drawn from the full list. Entries with a potency or affinity are not part of this list.

What follows are compounds tested against Virion infectivity factor (Human immunodeficiency virus type 1 group M subtype B (isolate BH10)) + Virion infectivity factor (Human immunodeficiency virus type 1 group M subtype B (isolate BRU/LAI)) + Virion infectivity factor (Human immunodeficiency virus type 1 group M subtype B (isolate PCV12)) + Virion infectivity factor (Human immunodeficiency virus type 1 group M subtype B (isolate HXB2)) + DNA dC->dU-editing enzyme APOBEC-3G (Homo sapiens) (UniProt P69720+P69721+P69722+P69723+Q9HC16) (assay: HIV-1 Vif–A3G interaction blockers – biochemical, TR-FRET, GST-Vif 1-94, biotin-A3G peptide, dose response retest, primary screen (AID 1117319;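 also: Vif residues 1-94 fused to GST binding biotinylated APOBEC3G peptide 110-148; 0% = full assay without inhibitor and 100% = GST in place of GST-Vif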)). Conditions: TR-FRET GST-Vif / biotin-A3G peptide binding; stronger effect = higher value.

inhibition, inactive:
CC1CCCN(S(=O)(=O)c2ccc(S(=O)(=O)NC(C)c3cccs3)cc2)C1 (centres undefined) -0.23%
CCOc1ccc(NC(=O)CC(=O)Nc2ccc(OCC)cc2)cc1 3.52%
COc1ccc(C(=O)NC2c3ccccc3-c3ccccc32)cc1 6.08%
Cc1[nH]c2ccccc2c1Cc1nnc(SCC(N)=O)o1 9.95%
C=CCSc1nnc(Cc2c(C)[nH]c3ccccc23)o1 12.5%
Cc1ccc(CNC(=O)COC(=O)Cn2nc(C)c([N+](=O)[O-])c2C)cc1 2.03%
Cc1ccc2[nH]c(O)c(N=NC(N)=S)c2c1 16.9%
NC(=S)N=Nc1c(O)[nH]c2ccc(F)cc12 14.4%
CNC(=S)NNc1nncc2ccccc12 -3.6%
CC(C)n1cnc2c(=S)nc[nH]c21 14.2%
O=C(CSc1nnnn1-c1cccc2ccccc12)N1CCOCC1 10.1%
CCC(C(=O)O)N1C(=O)/C(=C/c2cccn2C)SC1=S (centres undefined) 21.2%
CC(=C\c1ccccc1)/C=C1/SC(=S)N(C(C(=O)O)C(C)C)C1=O (centres undefined) -2.28%
CC(/C=C1\SC(=S)N(C(C(=O)O)C(C)C)C1=O)=C\c1ccccc1 (centres undefined) 9.15%
CC(C)C(C(=O)O)N1C(=O)/C(=C/c2cccn2C)SC1=S (centres undefined) 5.17%
CN(CCC#N)C(=O)COC(=O)c1ccccc1OCc1ccccc1Cl 23.6%
CCCCCCOc1ccc(N2C(=O)CC(N(CCc3ccc(S(N)(=O)=O)cc3)C(C)=O)C2=O)cc1 (centres undefined) -1.36%
CN1/C(=C/C(=S)NC(=O)C2CCC2)C(C)(C)c2ccccc21 3.95%
CCn1c(SCC(=O)NCc2cccs2)nnc1-c1cccs1 2.35%
Cc1cccc(C)c1NC(=O)CCS(=O)(=O)c1ccc(Br)cc1 -1.3%
CCOc1ccc(NC(=O)CCS(=O)(=O)c2ccc(C)cc2)cc1 -2.94%
Cc1cccc(NC(=O)CCS(=O)(=O)c2ccc(Br)cc2)c1 3.92%
CCc1ccc(NC(=O)CCS(=O)(=O)c2ccc(Br)cc2)cc1 11.1%
CCN(CC)c1ccc(NC(=O)CCS(=O)(=O)c2cccc3nsnc23)c(C)c1 12.7%
CCOc1ccccc1NC(=O)CCN1CCN(S(=O)(=O)c2ccc(Br)cc2)CC1 -2.68% and -11.1%
O=C(CCS(=O)(=O)c1ccc(Br)cc1)Nc1ccccc1Cl 24.5%
Cc1ccc(S(=O)(=O)CCC(=O)Nc2ccc(Br)cc2)cc1 21.8%
O=C(CN(Cc1ccc(F)cc1)C(=O)CNS(=O)(=O)c1ccccc1)NCc1ccco1 -1.61%
CC(=O)N1CCN(S(=O)(=O)c2ccc(Cl)cc2F)CC1 -2.38%
CC(C)c1nc(SCC(=O)N2CC(=O)Nc3ccccc32)c2ccccc2n1 -15.6%
C#CCOCCOCCOCCNc1nc(N2CCN(C(=O)[C@H](CO)n3cc([C@@H](N)C(C)C)nn3)CC2)nc(N2CCN(C(=O)[C@H](CCC(=O)O)n3cc([C@@H](N)CCCCN)nn3)CC2)n1 19.7%
Cc1ccccc1-n1nc2c(c1NC(=O)c1cc3ccccc3o1)CS(=O)(=O)C2 0.92%
COc1ccc(F)cc1CN1CCN(C(=O)CCC(=O)Nc2nnc(C(C)C)s2)CC1 1.87%
O=C(Nc1cccc(C(F)(F)F)c1)Oc1ccccc1N1CCOCC1 4.5%
COc1ccc(Cl)cc1NC(=O)CCS(=O)(=O)c1ccc(C)cc1 0.29%
COc1ccc([N+](=O)[O-])cc1NC(=O)CCS(=O)(=O)c1ccc(Br)cc1 23.2%
COC(=O)c1ccccc1NC(=O)CCS(=O)(=O)c1ccc(Br)s1 -6.38%
Cc1ccccc1NC(=O)CCS(=O)(=O)c1ccc(Br)cc1 19.3%
CCNC(=O)CSc1nnc(-c2cc(-c3ccc(Cl)cc3)nc3ccccc23)o1 -0.32%
O=C(OCc1cn([C@H]2CN(CC3CCCCC3)[C@@H](c3ccc(Cl)cc3)C[C@@H]2O)nn1)c1ccccc1 -2.33%
CC1CCCCC1NC(=O)CSc1nnc(COc2ccc(Cl)cc2)o1 (centres undefined) 3.41%
Cc1nc(-c2ccc(S(=O)(=O)Nc3ccc(Br)cc3Cl)s2)cs1 -10.4%
O=C(NCCCCCCCCCNC(=O)C(F)(F)F)C(F)(F)F 3.63%
O=C(NCCCCNC(=O)C(F)(F)F)C(F)(F)F 0.85%
O=C(COC(=O)CNC(=O)c1ccc(Br)o1)Nc1ccccc1OC(F)F 6.47%
CCOC(=O)COc1nc(-c2ccccc2)cc(-c2ccco2)c1C#N 4.55%
CCOC(=O)COc1nc(-c2ccc(C)cc2)cc(-c2ccco2)c1C#N -6.28%
Cc1cccc(CC(Cc2nc3ccccc3[nH]2)c2nc3ccccc3[nH]2)c1 (centres undefined) 10.6%
Cc1ccc2c(Cl)cc(Cl)c(OCC(=O)Nc3cccc(S(N)(=O)=O)c3)c2n1 -2.21%
Cc1ccc(-c2cc(C(=O)N/N=C/C(Br)=C/c3ccccc3)n[nH]2)o1 27.2%
O=C(N/N=C/C(Br)=C\c1ccccc1)c1ccco1 8.5%
CCOc1ccc(S(=O)(=O)Nc2cccc(C(=O)N3CCN(c4ccccc4O)CC3)c2)cc1 4.44%
COC(=O)/C(=N/Nc1cccc(C)c1)N1CCCc2ccccc21 24.9%
COC(=O)/C(=N/Nc1ccccc1OC)N1CCCc2ccccc21 14.5%
O=C(NCCc1ccccc1)C1CCN(S(=O)(=O)c2cccc3nsnc23)CC1 -0.39%
N#C/C(=C/c1ccc(N2CCCCCC2)o1)c1ccc(F)cc1 5.86%
N#C/C(=C/c1ccc(N2CCCCCC2)o1)c1ccc(Cl)cc1 17.8%
Cc1ccc(/C=C/C(=O)NCCCn2ccnc2)cc1 -9.33%
CN(C)c1cc(Nc2cccc(O)c2)c([N+](=O)[O-])c2nonc12 -10.7%
CC(=O)Nc1ccc(Nc2cc(N(C)C)c3nonc3c2[N+](=O)[O-])cc1 0.25%
O=[N+]([O-])c1c(Nc2ccccn2)cc(Cl)c2nonc12 10.6%
O=[N+]([O-])c1c(Nc2ccccc2O)ccc2nonc12 1.82%
CC(C)CC(=O)Nc1ccnn1C1CCN(C(=O)c2ccccc2F)CC1 -2.89%
CCOC(=O)c1c(/N=C/N(C)C)sc(C)c1C -7.57%
O=C(CCCN1C(=O)c2ccccc2C1=O)N1CCc2ccccc2C1 -3.95%
CN1CCN(C(=O)CN2C(=O)CC(C)(C)S(=O)(=O)c3ccccc32)CC1 -1.94%
O=C(NCCc1ccccc1Cl)c1cc(COc2ccc(F)cc2F)on1 2.92%
O=C(COc1ccc(-c2nnco2)cc1)Nc1ccc(F)c(Cl)c1 -11.6%
N=c1c(C(=O)NCc2ccco2)cc2c(=O)n3ccccc3nc2n1CCc1ccccc1 19.6%
CCNC(=O)c1cc2c(=O)n3cccc(C)c3nc2n(CCc2ccccc2)c1=N -4.24%
CCOc1cc(N2CCOCC2)c(OCC)cc1NC(=O)CSc1nc(N)cc(=O)[nH]1 -6.18%
CCOc1cc(N2CCOCC2)c(OCC)cc1NC(=O)CSc1ncccn1 -9.38%
CCOc1cc(N2CCOCC2)c(OCC)cc1NS(=O)(=O)c1ccc2c(c1)CC(=O)N2 9.5%
CCOc1cc(N2CCOCC2)c(OCC)cc1NC(=O)C(C)(C)C 31%
CCOc1cc(N2CCOCC2)c(OCC)cc1NC(=O)C(C)C 32.2%
CCN(CC)S(=O)(=O)c1ccc(N2CCOCC2)c(NS(=O)(=O)c2ccc(Cl)s2)c1 7%
CC1CCCC(C)N1C(=O)COc1cccc(Oc2ccccc2)c1 (centres undefined) -6.13%
O=C(Oc1cc(-c2ccccc2)no1)c1cccc(C(F)(F)F)c1 12%
CCCN(CC(=O)Nc1ccccc1C)C(=O)c1ccc(C)c(S(=O)(=O)N2CCCCC2)c1 -7.29%
COc1ccc(C(=O)NCc2cccnc2)cc1Br 7.76%
CCCCN1C(=O)NC(NC(=O)c2ccco2)(C(F)(F)F)C1=O (centres undefined) -1.08%
CCCCn1c(N)c(N(CC)C(=O)/C=C/c2ccco2)c(=O)[nH]c1=O -7.61%
COC(=O)C(=C/C=C/c1ccco1)C(=O)OC 32.7%
Cn1nnc(NC(=O)/C=C/c2ccco2)n1 11.5%
CC1Cc2c([nH]c3ccccc23)C(=O)N1 (centres undefined) 0.31%
COc1c2ccoc2c(OC(C)=O)c2oc(C)cc(=O)c12 0.13%
COC(=O)Cn1cnc2c1c(=O)n(C)c(=O)n2C 1.38%
Cc1csc(NC(=O)C2CCCCN2S(=O)(=O)c2ccccc2)n1 (centres undefined) 1.7%
Cc1ccc(NC(=O)CSc2nnc(-c3ccco3)c(-c3ccco3)n2)cc1 25.5%
CCc1nnc(SCC(=O)Nc2ccc(C(C)=O)cc2)nc1CC 2.81%
COc1cccc(NC(=O)CSc2nc(N)cc(N)n2)c1 3.65%
COc1cccc(NC(=O)CSc2ccc(-c3ccco3)nn2)c1 3.97%
O=C(CSc1n[nH]c(-c2ccco2)n1)Nc1ccccc1 5.48%
CC(=O)c1ccc(NC(=O)CSc2ccc(-c3ccco3)nn2)cc1 -1.56%
